In PubChem BioAssay AID588676 (Johns Hopkins Ion Channel Center, 2011):
Among all 310,000 compounds or so, about 3,900 (1.3%) were called active.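 Rule for the calls: active = calcium-response B-score plate-corrected more than 3 library SD below zero, starting fluorescence within 5 deviations, no agonist response on first addition; inactive = the rest.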 The list comes from a sample in which actives are over-represented; it also holds similar structures and randomly drawn compounds.

biological target: Mas-related G-protein coupled receptor member X1 (Homo sapiens) (UniProt Q96LB2); experiment: blockade of BAM8-22-evoked MrgX1 calcium response – HEK293 cells, Fluo-4 calcium flux, primary screen (AID 588676); conditions: Fluo-4, BAM8-22 antagonism, at 10 µM; stronger effect = lower value;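 for B-score: peak minus trough fluorescence over baseline after final BAM8-22 challenge near maximal dose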
Sequence (Q96LB2 whole entry, looked up): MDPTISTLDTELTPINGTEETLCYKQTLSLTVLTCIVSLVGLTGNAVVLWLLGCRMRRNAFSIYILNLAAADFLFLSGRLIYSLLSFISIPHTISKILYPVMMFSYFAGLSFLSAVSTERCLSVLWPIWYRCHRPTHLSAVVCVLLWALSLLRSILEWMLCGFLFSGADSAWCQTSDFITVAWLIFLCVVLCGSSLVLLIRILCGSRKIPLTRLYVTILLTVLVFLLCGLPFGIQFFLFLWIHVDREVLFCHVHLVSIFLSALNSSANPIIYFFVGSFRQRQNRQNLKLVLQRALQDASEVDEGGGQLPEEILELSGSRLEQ

**Q.** Which B-score does the source give for `C/C(=N/O)c1ccc(N2C(=O)C3C4C=CC(C3C2=O)C2C3C(=O)N(c5ccc(/C(C)=N/O)cc5)C(=O)C3C42)cc1` (centres undefined) here?
**A.** inactive

**Q.** `CC(NC(=O)CCCC1CCCCC1)c1ccc(S(N)(=O)=O)cc1` (centres undefined) was tested. Which B-score did it give?
**A.** inactive

**Q.** How did the B-score turn out when `CCc1nnc(NC(=O)CCC(=O)N2CCN(c3cc(C)ccc3C)CC2)s1` was run?
**A.** inactive

**Q.** Which B-score does the source give for `Cc1cccc(NC(=O)Cn2c(=O)n(Cc3ccccc3)c(=O)c3c(C)c(C)sc32)c1` here?
**A.** inactive

**Q.** Which B-score does the source give for `CCOC(=O)C1=C(c2ccc(OC)cc2)C(=O)c2ccccc2C1=O` here?
**A.** inactive

**Q.** `C[C@@H](NC(=O)[C@@H]1Cc2ccccc2CN1)C(=O)NC1CCCC1` was tested. Which B-score did it give?
**A.** inactive

**Q.** `CSc1nnc(NC(=O)c2nc(S(=O)(=O)Cc3ccc(C)cc3)ncc2Cl)s1` was tested. Which B-score did it give?
**A.** inactive

**Q.** With `C=CCn1c(=O)c2ccccc2n2c(SCC(=O)N3CCCc4ccccc43)nnc12` as the compound, how does the B-score read?
**A.** inactive

**Q.** How did the B-score turn out when `Cc1nc(N2CCN(c3ccccn3)CC2)c2c(C)c(C(=O)Nc3ccc(F)c(Cl)c3)sc2n1` was run?
**A.** -5.65 (active)

**Q.** Which B-score does the source give for `Cc1cccc(N(C(=O)c2csnn2)C(C(=O)NCc2ccccc2)c2ccncc2)c1` (centres undefined) here?
**A.** inactive

**Q.** `CN(C)N1C(N)=C(C#N)C(c2ccc(Br)cc2)C2=C1CCCC2=O` (centres undefined) was tested. Which B-score did it give?
**A.** inactive

**Q.** With `COc1ccccc1C(=O)NNC(=O)CCN1C(=O)/C(=C\c2ccccc2)SC1=S` as the compound, how does the B-score read?
**A.** inactive

**Q.** For `CCS(=O)(=O)c1ccc2oc(SCC(=O)N3c4ccccc4CC3C)nc2c1` (centres undefined), which B-score is on record?
**A.** inactive

**Q.** With `COc1cc(CC(=O)N2CCC(n3nccc3NC(=O)C3CC3)CC2)cc(OC)c1OC` as the compound, how does the B-score read?
**A.** inactive

**Q.** Which B-score does the source give for `O=C(O)CCCN1C(=O)c2ccccc2Sc2ncccc21` here?
**A.** inactive

**Q.** For `Cc1cc(NC(=O)CSC2=NS(=O)(=O)c3cc(Cl)ccc3N2)no1`, which B-score is on record?
**A.** inactive

**Q.** `CCN1CCN(CCNC(=O)c2ccc(/C=C3/Sc4ccccc4N(Cc4cccc(C)c4)C3=O)cc2)CC1` was tested. Which B-score did it give?
**A.** -7.53 (active)

**Q.** `O=C(Cn1ccc([N+](=O)[O-])n1)NCc1cccs1` was tested. Which B-score did it give?
**A.** inactive

**Q.** With `CCn1ccnc1CN(C)C(=O)c1cc(COc2ccc(Cl)cc2OC)on1` as the compound, how does the B-score read?
**A.** inactive

**Q.** For `Cc1ccc(S(=O)(=O)N2[C@@H](c3ccccc3F)C(C(=O)O)=CC[C@H]2c2ccc(Cl)cc2)cc1`, which B-score is on record?
**A.** inactive

**Q.** `Cc1ccccc1OCC(=O)Nc1nc(C)c(C(=O)N(C)C)s1` was tested. Which B-score did it give?
**A.** inactive

**Q.** How did the B-score turn out when `COc1ccc(C(=O)NCc2nnc(SCC(=O)NC3=NCCS3)n2C)cc1` was run?
**A.** inactive

**Q.** Which B-score does the source give for `COc1ccc(C)cc1NC(=O)CN(C)S(=O)(=O)c1ccc2c(c1)n(C)c(=O)c(=O)n2C` here?
**A.** inactive

**Q.** `CCOC(=O)c1nnn2c1nc(N1CCN(c3ccccc3)CC1)c1ccccc12` was tested. Which B-score did it give?
**A.** inactive

**Q.** How did the B-score turn out when `CC1(C)CC(=O)C=C(N2CCCC2)C1` was run?
**A.** inactive

**Q.** Which B-score does the source give for `NS(=O)(=O)c1ccccc1NC(=O)c1c(O)c2ccccc2[nH]c1=O` here?
**A.** inactive

**Q.** Which B-score does the source give for `O=C(Cc1c(F)cccc1Cl)Nc1ccc(-n2cnnn2)cc1` here?
**A.** inactive

**Q.** How did the B-score turn out when `CC1=NN(c2cccc(Cl)c2)C(=O)C12CC(C)=C(C)CS2` (centres undefined) was run?
**A.** inactive

**Q.** With `CCOCCCNC(=O)C1(O)c2cc(Br)ccc2NC(=O)N1c1ccc(C)c(C)c1` (centres undefined) as the compound, how does the B-score read?
**A.** inactive

**Q.** With `CCOC(=O)[C@H]1[C@H]2COc3ccc(OC)cc3[C@@H]2N2C(=O)c3ccc(F)cc3NC(=O)[C@@]12C` as the compound, how does the B-score read?
**A.** inactive

**Q.** Which B-score does the source give for `O=C(N/N=C/c1ccco1)c1ccc(C(=O)N/N=C/c2ccco2)o1` here?
**A.** inactive

**Q.** Which B-score does the source give for `CCOC(=O)c1c(C)[nH]c(=S)c(C#N)c1-c1ccccc1` here?
**A.** -6.66 (active)

**Q.** For `O=[N+]([O-])c1ccc2nc(-c3ccccn3)[nH]c2c1`, which B-score is on record?
**A.** inactive

**Q.** `CC(C)=C1C2CCC1C1C(=O)N(NC(=O)c3ccco3)C(=O)C21` (centres undefined) was tested. Which B-score did it give?
**A.** inactive

**Q.** Which B-score does the source give for `CCOC(=O)N1CCN(C(=O)COc2ccc(Br)cc2)CC1` here?
**A.** inactive

**Q.** With `Cc1cc(=O)oc2cc(NC(=O)C(C)Oc3ccccc3)ccc12` (centres undefined) as the compound, how does the B-score read?
**A.** inactive

**Q.** `Clc1ccc(CN2CCN(/N=C/c3cccnc3)CC2)cc1` was tested. Which B-score did it give?
**A.** inactive

**Q.** Which B-score does the source give for `Cc1ccc(S(=O)(=O)Nc2nc3ccccc3s2)cc1[N+](=O)[O-]` here?
**A.** inactive

**Q.** `Cc1nn(-c2ccccc2)c(C)c1NC(=O)COc1ccc(Cl)cc1Cl` was tested. Which B-score did it give?
**A.** -5.44 (active)

**Q.** For `Cc1ccc(S(=O)(=O)N2CCN(C)CC2)cc1C(=O)NC1CCCCC1`, which B-score is on record?
**A.** inactive

**Q.** `CC(=O)N1CCN(C(=O)c2cc(-c3ccc(Cl)s3)nc3ccccc23)CC1` was tested. Which B-score did it give?
**A.** inactive

**Q.** With `CCc1cc2cc(OC)ccc2nc1SCC(=O)Nc1cc(OC)c(OC)cc1C(=O)O` as the compound, how does the B-score read?
**A.** inactive

**Q.** Which B-score does the source give for `COCCOC(=O)C1=C(C)NC(=O)NC1c1cc2c(cc1Br)OCO2` (centres undefined) here?
**A.** inactive

**Q.** Which B-score does the source give for `COc1ccc(Cl)cc1NS(=O)(=O)c1cccc(C(=O)NC2CCC(O)CC2)c1` (centres undefined) here?
**A.** inactive

**Q.** `Cc1cccn2c(=O)c(/C=C3\SC(=S)N(CC(C)C)C3=O)c(NCCCOC(C)C)nc12` was tested. Which B-score did it give?
**A.** -11.6 (active)

**Q.** For `COc1ccc([N+](=O)[O-])cc1-c1nc2ccccc2nc1-c1ccccc1`, which B-score is on record?
**A.** inactive

**Q.** For `Cc1cc(C)n(C(=O)c2ccc(C)c(S(=O)(=O)N3CCOCC3)c2)n1`, which B-score is on record?
**A.** inactive

**Q.** How did the B-score turn out when `C/C(=N\NC(=O)Cc1ccc(F)cc1)c1ccc(F)cc1` was run?
**A.** -8.25 (active)

**Q.** With `CC1(C(=O)NNC(=S)NCC2CCCO2)CC1(Cl)Cl` (centres undefined) as the compound, how does the B-score read?
**A.** -5.39 (active)

**Q.** How did the B-score turn out when `COCCCN(C(=O)Cn1ncc2c(=O)oc3ccc(C)cc3c21)C(C)c1ccncc1` (centres undefined) was run?
**A.** -9.22 (active)

**Q.** Which B-score does the source give for `CC1(C)Cc2cccc(OCC(=O)Nc3nccs3)c2O1` here?
**A.** inactive

**Q.** `O=c1[nH]c(=O)c2nc3ccccc3nc2[nH]1` was tested. Which B-score did it give?
**A.** -4.56 (active)

**Q.** For `COC(=O)c1ccc(NC(=O)CSc2nncn2-c2cccnc2)cc1`, which B-score is on record?
**A.** inactive

**Q.** How did the B-score turn out when `Cc1cnc(CN(C)C(=O)CC2C(=O)NCCN2Cc2cccc(F)c2F)[nH]1` (centres undefined) was run?
**A.** inactive

**Q.** `CN(C)C(=O)N=NC(=O)N(C)C` was tested. Which B-score did it give?
**A.** inactive

**Q.** How did the B-score turn out when `CS(=O)(=O)Nc1ccccc1N=C(c1ccccc1)c1ccccc1` was run?
**A.** inactive

**Q.** How did the B-score turn out when `O=C(Cn1cc(C(=O)C2CC2)c2ccccc21)Nc1ccccc1Cl` was run?
**A.** inactive

**Q.** With `CCOC(=O)N1CCN(C(=O)c2cn(C)c3ccc(S(=O)(=O)N4CCCC4)cc3c2=O)CC1` as the compound, how does the B-score read?
**A.** -6.83 (active)

**Q.** Which B-score does the source give for `O=C(/C=C/c1ccc(N2CCOCC2)cc1)c1ccccc1` here?
**A.** inactive

**Q.** For `CCS(=O)(=O)c1ccc2c(c1)N(S(=O)(=O)c1ccccc1)CC(C(=O)O)O2` (centres undefined), which B-score is on record?
**A.** -4.74 (active)

**Q.** `O=C(c1ccc(O)cc1)c1ccc(C(=O)O)c(C(=O)O)c1` was tested. Which B-score did it give?
**A.** -10.2 (active)

**Q.** For `COc1cc([N+](=O)[O-])ccc1NC(=S)N1CCN(c2ccccn2)CC1`, which B-score is on record?
**A.** -5.85 (active)

**Q.** How did the B-score turn out when `C/C(CC(=O)NC(C)(C)C)=N\NC(=O)c1ccco1` was run?
**A.** inactive

**Q.** With `COc1ccc(-n2c(SCC(=O)NCc3cccs3)nnc2-c2ccoc2C)cc1` as the compound, how does the B-score read?
**A.** inactive

**Q.** How did the B-score turn out when `CC(=O)Nc1cccc(Oc2cc(C#N)c(C#N)cc2N2CCOCC2)c1` was run?
**A.** inactive

**Q.** `CC1(C)C(C=C(Cl)Cl)C1C(=O)NC(O)C(=O)c1ccccc1` (centres undefined) was tested. Which B-score did it give?
**A.** inactive

**Q.** `Oc1cc2c(cc1O)CN(C(=S)NCCc1ccc(Cl)cc1)CCC2` was tested. Which B-score did it give?
**A.** inactive

**Q.** With `Cc1cc(Cl)ccc1NC(=S)NCCCN1CCCC1=O` as the compound, how does the B-score read?
**A.** inactive

**Q.** How did the B-score turn out when `Cc1ccc(S(=O)(=O)C(C#N)c2nc3ccccc3nc2N2CCCC2)cc1C` (centres undefined) was run?
**A.** -6.25 (active)

**Q.** How did the B-score turn out when `CC(C)CCC(C)NC(=O)c1ccc2nccnc2c1` (centres undefined) was run?
**A.** inactive

**Q.** Which B-score does the source give for `CCN(C(=O)CSc1nnnn1-c1ccccc1OC)C1CCS(=O)(=O)C1` (centres undefined) here?
**A.** inactive

**Q.** For `C#C[C@]1(O)CC[C@H]2[C@@H]3CCC4=CC(=O)CC[C@@H]4[C@H]3CC[C@@]21CC`, which B-score is on record?
**A.** inactive

**Q.** Which B-score does the source give for `O=C(c1cccs1)C1C(c2ccc(Br)cc2)NC(=S)NC1(O)C(F)(F)F` (centres undefined) here?
**A.** -6.04 (active)

**Q.** For `Cc1cc(NC(=O)[C@H](C)NC(=O)c2ccco2)ccc1Br`, which B-score is on record?
**A.** inactive

**Q.** Which B-score does the source give for `CN(C)CCNC(=O)Cc1ccc([N+](=O)[O-])cc1` here?
**A.** -6.37 (active)

**Q.** Which B-score does the source give for `CC1(C)Cc2c(C#N)c(SCc3nc4ccccc4[nH]3)nc(N3CCOCC3)c2CO1` here?
**A.** inactive

**Q.** For `COc1ccc(C(C#N)Nc2ccccc2C)cc1` (centres undefined), which B-score is on record?
**A.** inactive

**Q.** With `CCCCC(O)(CCCC)C(=O)NN(C(=O)CCl)c1ccccc1` as the compound, how does the B-score read?
**A.** inactive

**Q.** With `O=C(NNC(=O)c1csc(-c2cccnc2)n1)Nc1ccc(Cl)cc1` as the compound, how does the B-score read?
**A.** inactive
